In the supplement of paper PMC10105736:
Values without a mark were called inactive.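 How the source made its calls: active = MAPPIT score above the 99th percentile of random reference set scores in the same batch; inactive = at or below it.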

Legend:
Assay in all cases: MAPPIT interaction score (arbitrary units); higher = stronger binary interaction signal, active = hit call of the paper
saturn = details: MAPPIT configuration: N-C; pair source set: screen_4
sip2 = details: MAPPIT configuration: N-N; pair source set: Curagen_low_conf
spir = details: pair source set: RRS
sqd = details: MAPPIT configuration: N-C; pair source set: Lit-BM-16
sw = details: pair source set: Lit-BM-16
tup = details: MAPPIT configuration: N-N; pair source set: Curagen_low_conf
up = details: MAPPIT configuration: N-N; pair source set: RRS
yip2 = details: MAPPIT configuration: N-N; pair source set: Curagen_high_conf
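Further: HEK293T cells with Epo stimulation, STAT-responsive firefly luciferase reporter, fold induction versus unstimulated cells divided by the larger fold induction of two negative controls lacking either bait or prey.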

B1: ORMDL (protein)
chain: MTSIAGGHGEANPNSSWLSARGFWLAYLLGLLSVHLLFLSVPFVSIPWAWTATNLLHNAAHLYFLHVIKGAPWLSTENDPSRRWTHWEQIDDGVQMTTTRKFLTAVPIVLFLLTCLYTRNNTEHFIPNFISLVVVTLPKLPQFHGVRLFNINKY
B1 was tested. Which MAPPIT interaction score (saturn) did it give?
Its MAPPIT interaction score is 0.115.

B2: Mabi (protein)
chain: MEHHQIYRHKKFDMGRKIEKCDLQLKEELISRSGTPCTSRSPFDAANQSVSLGFSDQDADFPPLPKRRRLGSSSSSVSYQSASPIITEAIQDIFKYHVNMVRKFPKKERSPKDQERRNKNTIACRMSRRKKKFDDLQIEQQYKECSDEHLKIAEQSLRARVYLNHLKQLVKQEDHPLVSSRRVPEENTKSNFSIDYLIGGIKQEHA
With B2 as the binder, how does the MAPPIT interaction score (sip2) read?
Its MAPPIT interaction score is 0.378.

B3: Acp1 (protein)
chain: MKFAVAVIFTLALAMGVQSSVIPLLSQVAGHGLSYTAVSGPAVVASPWAVPAAHWPAAVNVASWPPAAIHAAAPAVLAAPAPAVVAAHAPSVVVAPVAHSGVYTAQTRGAIHTAPLAGHIQSVASINAAPAPGTL
For B3, which MAPPIT interaction score (spir; MAPPIT configuration: N-C) is on record?
The MAPPIT interaction score was 0.0271.

What about the MAPPIT interaction score (spir; MAPPIT configuration: N-N) of the same binder?
Its MAPPIT interaction score is 0.686.

B4: Hrb27C (protein)
chain: MEEDERGKLFVGGLSWETTQENLSRYFCRFGDIIDCVVMKNNESGRSRGFGFVTFADPTNVNHVLQNGPHTLDGRTIDPKPCNPRTLQKPKKGGGYKVFLGGLPSNVTETDLRTFFNRYGKVTEVVIMYDQEKKKSRGFGFLSFEEESSVEHVTNERYINLNGKQVEIKKAEPRDGSGGQNSNNSTVGGAYGKLGNECSHWGPHHAPINMMQGQNGQMGGPPLNMPIGAPNMMPGYQGWGTSPQQQQYGYGNSGPGSYQGWGAPPGPQGPPPQWSNYAGPQQTQGYGGYDMYNSTSTGAPSGPSGGGSWNSWNMPPNSAGPTGAPGAGAGTATDMYSRAQAWATGGPSTTGPVGGMPRTGPGNSASKSGSEYDYGGYGSGYDYDYSNYVKQEGASNYGAGPRSAYGNDSSTQPPYATSQAV
With B4 as the binder, how does the MAPPIT interaction score (sqd) read?
The MAPPIT interaction score was 2.4.

B5: DCTN1-p150 (protein)
chain: MSEKNLKVGARVELTGKDLLGTVAYVGMTSFAVGKWVGVVLDEPKGKNSGSIKGQQYFQCDENCGMFVRPTQLRLLEAAPGSRRSIEDVSGATPTAAQPTKARLSSSRTSLSSSRQSLLGSRTQLTTSLSERTASSSSIGPRKSLAPQNSKDKESPSTSLAEGAPAASGGNGAASHASSKRASFVETGFLEILKPQFTPSQPLRSPSFTMPSNSGAEDKVALLEAQKTSAELQAQLADLTEKLETLKQRRNEDKERLREFDKMKIQFEQLQEFRTKIMGAQASLQKELLRAKQEAKDAIEAKEQHAQEMADLADNVEMITLDKEMAEEKADTLQLELESSKERIEELEVDLELLRSEMQNKAESAIGNISGGGDSPGLSTYEFKQLEQQNIRLKETLVRLRDLSAHDKHDIQKLSKELEMKRSEVTELERTKEKLSAKIDELEAIVADLQEQVDAALGAEEMVEQLAEKKMELEDKVKLLEEEIAQLEALEEVHEQLVESNHELELDLREELDLANGAKKEVLRERDAAIETIYDRDQTIVKFRELVQKLNDQLTELRDRNSSNEKESLQDPSLKMVTETIDYKQMFAESKAYTRAIDVQLRQIELSQANEHVQMLTAFMPESFMSRGGDHDSILVILLISRIVFKCDIVVSQTRERFPPVDAITREAVTQGHAVQQYAFKCRLLHYVHSLQCALHQILYGLNSCQPDTLLRAGSSLPEMVAQEKIVDGIIELLKSNQLDENSTTDNIEKCVAFFNAMNSVLLAGEQLLNEIQMIRDCVASLGAACESILSDTAIAKVIIQEAGATSDSVLLIQFLNENMESVRQQVKLIKRRLPSDQHVIKSGLSQHKVEAMRGLAQNISRIMSAMHQATKQSLAAIVSTIESDNAAEHTLPQEKYWALLTASCERIYEQDDRGPTQNFKTLLAQANSDLQLIAQHLLDKEYDIISAANNASNQQKSGAHSTPITQRAQLIKKQLEQKNVLAATLENREADVKQLKVAAKMKQNELSEMQIRKDLAEKKLSVLQNEYEHAVDKWKQKYEETSLQLQLKEKEFEETMDHLQSDIDALESEKSDLRDKLKLNSTTGKVQPGSESHSPHNISLSGNTSTAPGISNVSYSAPAGTAPVVAEEVELLKNAFNQERNQRLRLQAQDMRAKLSQFEPLHVPQPQDQRITALESELTRMKHAWVLSLLQVRSQDSVNSGTRIDAVALQRRNQPVPLKGEISSKASQLASDILTEYLQRKPHRATHGQFASFPTVDVKRVLQI
With B5 as the binder, how does the MAPPIT interaction score (sw; MAPPIT configuration: N-C) read?
The MAPPIT interaction score was 0.412.

What about the MAPPIT interaction score (sw; MAPPIT configuration: N-N) of the same binder?
Its MAPPIT interaction score is -0.153.

B6: Fcp3C (protein)
chain: MDGAKAEVFSVSVDTKMGAFKNSLLLLTLLLAIHLEASKIVYKKPLYGNSNIIKDKRIKTKPVKLETSTMSSTGVASSSTTAEEDWPTAVEFVIMTTPASELEASTETIGNNGTTETTVGEAPIIGSSEGSTRSMEPTTASPLMSTNPSSSSSLVSTIPLPPTAGLPVQDNQPVPCTCGVFLSSQIPNGLPTKPLIHQELDHMFPCNAIGRKQCQTKCLETIVQHLPNSANIVCSALGHDCHKERAYLFIKNCHNQWVNTNLQAGREYCCRSGVPYRCPLMG
Which MAPPIT interaction score (tup) does the source give for B6 here?
The MAPPIT interaction score was -0.265.

B7: Pgd (protein)
chain: MSGQADIALIGLAVMGQNLILNMDEKGFVVCAYNRTVAKVKEFLANEAKDTKVIGADSLEDMVSKLKSPRKVMLLVKAGSAVDDFIQQLVPLLSAGDVIIDGGNSEYQDTSRRCDELAKLGLLFVGSGVSGGEEGARHGPSLMPGGHEAAWPLIQPIFQAICAKADGEPCCEWVGDGGAGHFVKMVHNGIEYGDMQLICEAYHIMKSLGLSADQMADEFGKWNSAELDSFLIEITRDILKYKDGKGYLLERIRDTAGQKGTGKWTAIAALQYGVPVTLIGEAVFSRCLSALKDERVQASSVLKGPSTKAQVANLTKFLDDIKHALYCAKIVSYAQGFMLMREAARENKWRLNYGGIALMWRGGCIIRSVFLGNIKDAYTSQPELSNLLLDDFFKKAIERGQDSWREVVANAFRWGIPVPALSTALSFYDGYRTAKLPANLLQAQRDYFGAHTYELLGQEGQFHHTNWTGTGGNVSASTYQA
For B7, which MAPPIT interaction score (up) is on record?
Its MAPPIT interaction score is 0.146.

B8: swa (protein)
chain: MSLQDESFPTDELFDQLNNLSSSGARNTWFAEHHKPAVFERDTAPFLEICYADPDFDADGDVANKSAKTCVSDPVGRDQEDEDDYDEDVDGDDHKLGCEKAPLGSGRSSKAVSYQDIHSAYTKRRFQHVTSKVGQYIAEIQAQDQKRRNVKFAGFQRVNSMPESLTPTLQQVYVHDGDFKVDKNCQTHSNSDSNYNSNSNNSSSSFDRLLAENESLQQKINSLRVEAKRLQGFNEYVQERLDRKTDDFVKMKCNFETLRTELSECQQKLRRQQDNSQHHFMYHIRSATSAKATQTDFLVDTIPASGNVLVTPHPLGDLTYNSSKGSIELALLSVAPSARVAQNPVQVQRAIHPQSLDFSSVSTEADGSGSGEHRVETSSRALVRRTPAPNNSETSQPSSNDSAIEVEAHEEERPSSRRQWEQQGELISPRQWGQHEGMYYFDKRNNRVIEVMGFNISQGRNQSHDTIHNQSINDSQTRLLVHSMSMSHLEAHDHFRSKRTTLGSRMLRFLGPCVRCRNGDPLNRSNVTYKDGLPAMPEEEFVDQRNQR
With B8 as the binder, how does the MAPPIT interaction score (yip2) read?
Its MAPPIT interaction score is 1.92.
